# From PubChem
# nsP2pro primary = blocks chikungunya virus nsP2 protease peptide cleavage; Q8JUX6; Potency, µM (series often up to 24.9 µM), most hits filed as inhibitors; 31,000 compounds, 1.1% hits; AID 1964107; FRET peptide cleavage, nsP2pro, fluorescence 1 h; also: nearly all actives have a fitted effect of over 60% in size
#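 Purified recombinant nsP2pro (150 nM final) in 10 mM Tris-HCl pH 8.0 with 0.01% Tween 20 was preincubated 15 min at room temperature with compound (7 concentrations, up to 25 uM). FRET peptide 2 substrate (2.5 uM final) was then added; fluorescence was read after 1 h.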
# CHIKV nsP2 cell = inhibits CHIKV nsP2 protease in cells; shares compounds with nsP2pro primary; cell-based CHIKV nsP2 protease reporter assay; Potency, µM (doses to about 51.1 µM), most hits filed as inhibitors; 450 compounds, 10% hits; AID 1964100; also: nearly all actives have a fitted effect of over 70% in size
# CHIKV NSP2 FL = inhibits full-length CHIKV NSP2 enzyme; shares compounds with nsP2pro primary; Full-length CHIKV NSP2 protease enzymatic counterscreen; Potency, µM (doses to about 50.7 µM), hits mostly inhibitors; 410 compounds, 39% hits; also: nearly all actives have a fitted effect of over 65% in size
# Furin counter = selectivity counter-screen for CHIKV nsP2 protease inhibitors: human furin | Recombinant human furin enzymatic counterscreen, fluorogenic substrate | shares compounds with nsP2pro primary | 410 compounds, 6% hits | Potency, µM (series often up to 50.6 µM), actives largely listed as inhibitors
# nsP2 NS23 pep = selectivity test for CHIKV nsP2 protease inhibitors: endogenous NS2/3 peptide; shares compounds with nsP2pro primary; Purified CHIKV nsP2 protease, endogenous NS2/3 peptide cleavage; Potency, µM (series often up to 51 µM), actives largely listed as inhibitors; 410 compounds, 34% hits; also: nearly all actives have a fitted effect of over 55% in size
# Papain counter = selectivity counter-screen for CHIKV nsP2 protease inhibitors: papain | shares compounds with nsP2pro primary | purified papain protease activity, enzymatic inhibition | Potency, µM (highest dose often 51 µM), usual class: inhibitors | 410 compounds, 5% hits
# Target sequence (P00784 whole entry, looked up): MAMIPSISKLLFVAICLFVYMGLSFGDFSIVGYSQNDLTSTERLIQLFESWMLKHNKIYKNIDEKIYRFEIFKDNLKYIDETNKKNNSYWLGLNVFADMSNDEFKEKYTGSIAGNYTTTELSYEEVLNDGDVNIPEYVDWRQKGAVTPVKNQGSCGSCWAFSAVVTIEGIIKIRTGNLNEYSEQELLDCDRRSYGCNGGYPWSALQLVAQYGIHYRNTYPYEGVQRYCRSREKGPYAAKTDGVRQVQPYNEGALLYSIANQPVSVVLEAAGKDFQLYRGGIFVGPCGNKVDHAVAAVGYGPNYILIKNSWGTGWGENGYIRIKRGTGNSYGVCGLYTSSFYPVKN
# nsP2pro conf qHTS = confirmation of CHIKV nsP2 protease inhibitors; Potency, µM (highest dose often 25.5 µM), usual class: inhibitors; 410 compounds, 43% hits; CHIKV nsP2 protease enzymatic activity, qHTS; AID 1964105; shares compounds with nsP2pro primary; also: nearly all actives have a fitted effect of over 75% in size
# HCV NS3 4A cs = inhibits HCV NS3/4A protease in an nsP2pro selectivity counterscreen; shares compounds with nsP2pro primary; HCV NS3/4A protease biochemical counterscreen; 410 compounds, 20% hits; Potency, µM (doses to about 50.9 µM), actives largely listed as inhibitors; also: nearly all actives have a fitted effect of over 55% in size
# Hits are given with their value; i = inactive; ? = inconclusive; nt = no result given. The entries come from a sample that favours hits as a whole. Calls follow the shape of the full dose curve.
SMILES,nsP2pro primary,others
COc1ccc(S(=O)(=O)Nc2ccc3n(c2=O)C[C@H]2C[C@@H]3CN(C(=O)c3ccccn3)C2)cc1,i,
O=S(=O)(Nc1nc2ccccc2s1)c1ccc(NCc2ccc(Br)cc2O)cc1,i,
N[C@H]1CCN(c2cnc3c(O)ccc(C(=O)O)c3c2)C1,i,
CNC(=O)[C@H]1C[C@]2(CCCCNC2=O)N(C(=O)c2cccc(C#N)c2)[C@H]1c1ccco1,i,
O=C(c1cc(-c2ccco2)[nH]n1)N1CCSC(c2cc(F)ccc2F)CC1 (stereo not drawn),3.2µM,CHIKV nsP2 cell=i;CHIKV NSP2 FL=5.8µM;Furin counter=i;nsP2 NS23 pep=?;Papain counter=i;nsP2pro conf qHTS=9µM;HCV NS3 4A cs=16µM
Cc1cc(Nc2c(Nc3nnc(-c4ccncc4)s3)c(=O)c2=O)ccc1Cl,i,
CN(CC(=O)NCc1ccc(F)cc1)S(=O)(=O)c1ccc2[nH]c3c(c2c1)CCCC3,i,
COc1cccc(NC(=S)N2CCN(c3ccc4ccccc4n3)CC2)n1,i,
CCC(=O)C1CCCN(C(=O)CC(c2ccc3c(c2)OCO3)c2c(O)cc(OC)cc2OC)C1 (stereo not drawn),i,
COc1ccc(-c2nc3ccccc3s2)cc1OC,i,
Nc1cc(F)ccc1NC(=O)c1ccc(CNC(=O)/C=C/c2cccnc2)cc1,i,
COC(=O)c1ccccc1NC(=O)c1cc2nc(-c3ccccc3)cc(-c3ccccc3)n2n1,i,
O=C1CN(Cc2ccc(Cl)cc2)CCN1c1ccc(Cl)nn1,i,
O=C(CN1CCCCC1)N1CCCC(N2CCN(Cc3ccc4c(c3)OCO4)CC2)C1 (stereo not drawn),i,
COC(=O)CC(O)C1OC(c2ccccc2)C(O)C1O (stereo not drawn),i,
COc1ccc(-c2noc(-c3nc(-c4ccc(N(C)C)cc4)no3)n2)cc1OC,i,
COc1ccccc1N1CCN(C(c2ccccc2)c2nnc(-c3ccccc3Cl)o2)CC1 (stereo not drawn),i,
COc1cccc(CN2CCCC3(CNc4ccccc4[S+](=O)([O-])N3)C2)c1 (stereo not drawn),i,
COC(=O)c1ccc(O)c2ncc(-c3ccc(C(=O)N4CCNCC4)cc3)cc12,i,
Cc1ccnc(NC(=S)N2CC3CN(c4ncc(C(F)(F)F)cc4Cl)CC3C2)c1 (stereo not drawn),i,
CN[C@H]1C(=O)N[C@@H]2Cc3ccc(cc3)Oc3cc4cc(c3O[C@@H]3O[C@H](C(=O)O)[C@@H](O)[C@H](O)[C@H]3NC(=O)CCCCCCCCC(C)C)Oc3ccc(cc3Cl)[C@@H](O)[C@@H]3NC(=O)[C@H](NC(=O)[C@@H]4NC(=O)[C@@H](NC2=O)c2cc(cc(O)c2Cl)Oc2cc1ccc2O)c1ccc(O)c(c1)-c1c(O[C@H]2O[C@H](CO)[C@@H](O)[C@H](O)[C@@H]2O)cc(O)cc1[C@@H](C(=O)NCCCN(C)C)NC3=O,i,
Fc1cnc(-c2ccccc2C(F)F)nc1NCc1ccc(-c2ccn[nH]2)cc1,i,
CCC(CN)CC(C)CNCC(O)CNCC(CC)CC(CC)CN (stereo not drawn),i,
COc1cccc(NC(=S)N2CCN(c3ccc(C(F)(F)F)cc3[N+](=O)[O-])CC2)n1,i,
CC1=C2C3OC(=O)C(C)C3(O)CCC2(C)CCC1=O (stereo not drawn),i,
SMILES,nsP2pro primary,others
COC(=O)c1cc(CN2CCN(C(=N)N)CC2)cc(C(=O)N2CCN(C(=O)c3ccc(C(=N)N)cc3)CC2)c1,?,CHIKV nsP2 cell=i;CHIKV NSP2 FL=15µM;Furin counter=9.2µM;nsP2 NS23 pep=?;Papain counter=?;nsP2pro conf qHTS=?;HCV NS3 4A cs=i
O=C(CCCc1ccccc1)N1CCCCCC1c1nc(C2CC2)no1 (stereo not drawn),i,
O=C(O)CC1CCC(c2ccc(-c3ccc4nc(C(=O)NCc5ccc(OC(F)(F)F)cc5)cn4c3)cc2)CC1 (stereo not drawn),i,
CN1CCN(c2nc3c(c(=O)[nH]2)CCN(Cc2cccnc2)CC3)CC1,i,
CCC(=O)O[C@H]1CC[C@H]2[C@@H]3CC[C@H]4CC(=O)[C@H](C)C[C@]4(C)[C@H]3CC[C@]12C,i,
CN1CCC(C(=O)c2cccc(NC(=O)c3c(F)cc(F)cc3F)n2)CC1,i,
[2H]C([2H])([2H])C(CCC[C@@H](C)[C@H]1CC[C@H]2/C(=C/C=C3\C[C@@H](O)C[C@H](O)C3=C)CCC[C@]12C)C([2H])([2H])[2H],i,
CN(Cc1ccccc1)C(=O)CC1CCN(C(=O)Cc2ccccc2)C1 (stereo not drawn),i,
O=C(O)C(Cl)Cl,i,
O=C(O)[C@@H](O)[C@H](O)[C@H](O)[C@@H](O)C(=O)O,i,
Cc1ccccc1NC(=O)Nc1ccc(CN2C(=O)N([C@@H](CC(C)C)C(=O)N[C@@H](CC(=O)O)c3ccccc3)C(=O)C2(C)C)cc1,i,
COc1cc2ncnc(Nc3ccc(O)c(Br)c3)c2cc1OC,i,
Oc1ccc([C@H]2CNCc3c2ccc(O)c3O)cc1O,3.5µM,CHIKV nsP2 cell=i;CHIKV NSP2 FL=?;Furin counter=i;nsP2 NS23 pep=23µM;Papain counter=i;nsP2pro conf qHTS=5µM;HCV NS3 4A cs=0.58µM
COc1ccc(CNC(=O)[C@@H]2CCC[C@@H](NCc3cccnc3)CN(C)C(=O)C2)cc1,i,
COCCN1Cc2ccc(NCC(C)C)nc2C(C)(C(=O)NC2CCC2)C1 (stereo not drawn),i,
